Among the data in PubChem BioAssay (NCI) are growth values, retold here.

Compounds without any hit were thinned out: in the full panel of roughly 83,000, 20% have a hit.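 Results are percent growth after 48 hours of single-concentration exposure. 100 means growth as in untreated cells, lower positive values show inhibition; negative values down to -100 show cell death.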 Calls of active or inactive are those of the source. Rule for the calls: active = growth percent below 10; inactive = the rest.

The subject of this assay is OVCAR-4 ovarian. Nature of the assay: NCI-60 one-dose screen, 48 h (100 = growth as untreated, 0 = no growth, -100 = all killed). The note with it: 10 µM unless noted.
On to `O=C(COc1ccc(/C=C2\SC(=O)NC2=O)cc1)Nc1ccc(C(=O)/C=C/c2cc3ccccc3nc2Cl)cc1`, for which the growth was 42.2% (inactive).

In the case of `CC(C)Sc1nc(NC2CC2)c(C#N)c(-c2ccccc2)n1`, the growth is -8.11% (active).

With `O=C(COc1cccc2cccnc12)Nc1ccc(C(=O)/C=C/c2ccc(Cl)cc2)cc1`, the growth is 92% (inactive).

With `Oc1ccc(CSc2nnc(-c3ccc(Br)cc3)n2-c2ccccc2)c2cccnc12`, the growth was 35.7% (inactive).

On to `COc1ccccc1N1CCN(C2=NN=C(c3cccc(Cl)c3)c3ccccc3C2)CC1`, for which the growth is 38.6% (inactive).

On to `O=C1/C(=C/c2ccc([N+](=O)[O-])cc2)SC(=Nc2ccccc2)N1Nc1ccccc1`, for which the growth was 52.9% (inactive).

Turning to `COc1ccc([C@H]2c3[nH]c4ccccc4c3C[C@@H]3C(=O)N(C4CCN(Cc5ccccc5)CC4)CC(=O)N23)c(OC)c1`, the growth was 82.7% (inactive).

As for `CC1OC(O[C@@H]2[C@H](O)C(CO)OC(O[C@H]3COC(O[C@H]4CC[C@]5(C)[C@H]6CC[C@]78OC[C@@]9(CCC(C)(C)C[C@H]97)[C@H](O)C[C@@]8(C)[C@]6(C)CC[C@H]5C4(C)C)[C@@H](OC4OC(CO)[C@@H](O)[C@@H](O)[C@@H]4O)[C@@H]3O)[C@H]2OC2OC[C@@H](O)[C@@H](O)[C@@H]2O)[C@@H](O)[C@@H](O)[C@H]1O` (stereo not given in full), the growth is -74.1% (active).

In the case of `N#Cc1c(-c2cccs2)cc(-c2cnccn2)nc1SCC(=O)NNC(=S)Nc1ccc(F)cc1`, the growth was 96.3% (inactive).

For `O=C1NC(=O)c2c1c1c3ccccc3ccc1c1[nH]c3ccccc3c21`, the growth is 25.8% (inactive).
